According to PubChem BioAssay (NCI):
Compounds without any hit were thinned out: in the full panel of roughly 83,000, 20% have a hit.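 The endpoint reported here, percent growth, reads 100 for growth as untreated, 0 for no net growth and -100 for all cells dead.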 Values without a mark were called inactive. Calls of active or inactive are those of the source. Rule for the calls: active = growth percent below 10; inactive = the rest.

Key:
Experiment in all cases: NCI-60 one-dose screen, 48 h (100 = growth as untreated, 0 = no growth, -100 = all killed)
Settings in all cases: 10 µM unless noted
SR leukemia = test system: SR leukemia
OVCAR-8 ovarian = test system: OVCAR-8 ovarian
OVCAR-5 ovarian = test system: OVCAR-5 ovarian
OVCAR-4 ovarian = test system: OVCAR-4 ovarian
SK-OV-3 ovarian = test system: SK-OV-3 ovarian
IGROV1 ovarian = test system: IGROV1 ovarian
OVCAR-3 ovarian = test system: OVCAR-3 ovarian
HS 578T breast = test system: HS 578T breast
NCI/ADR-RES ovarian = test system: NCI/ADR-RES ovarian
T-47D breast = test system: T-47D breast
BT-549 breast = test system: BT-549 breast
MDA-MB-435 melanoma = test system: MDA-MB-435 melanoma
SW-620 colon = test system: SW-620 colon
MCF7 breast = test system: MCF7 breast
HCT-116 colon = test system: HCT-116 colon
HCC-2998 colon = test system: HCC-2998 colon
KM12 colon = test system: KM12 colon
RPMI-8226 leukemia = test system: RPMI-8226 leukemia

| SMILES | growth (SR leukemia) | growth (OVCAR-8 ovarian) | growth (OVCAR-5 ovarian) | growth (OVCAR-4 ovarian) | growth (SK-OV-3 ovarian) | growth (IGROV1 ovarian) | growth (OVCAR-3 ovarian) | growth (HS 578T breast) | growth (NCI/ADR-RES ovarian) | growth (T-47D breast) [%] | growth (BT-549 breast) | growth (MDA-MB-435 melanoma) | growth (SW-620 colon) | growth (MCF7 breast) [%] | growth (HCT-116 colon) | growth (HCC-2998 colon) | growth (KM12 colon) | growth (RPMI-8226 leukemia) [%] |
| --- | --- | --- | --- | --- | --- | --- | --- | --- | --- | --- | --- | --- | --- | --- | --- | --- | --- | --- |
| NC(=O)c1ncn(C2OC(CO)C(O)C2O)n1 (stereo unspecified) | 73.2% | 87.5% | 95.2% | 87.8% | 87.9% | 4.17% (active) | 95.1% | 86.4% | 88.6% | 84.6 | 96.8% | 107% | 70.9% | 80.8 | 57.5% | 92.8% | 98.3% | – |
| COc1cc(OC)cc(C2C3=C(COC3=O)Nc3cc(OC)ccc32)c1 (stereo unspecified) | 8.35% (active) | 8.63% (active) | 39.5% | 49.4% | -3.6% (active) | 42.2% | -50% (active) | 68.1% | -18.6% (active) | 68.8 | -2.09% (active) | -30% (active) | 26.6% | 15.7 | 1.55% (active) | 1.15% (active) | -3.49% (active) | – |
| COc1ccc(Cn2nc(-c3ccccc3)c3c2CCc2cnoc2-3)cc1 | 36% | 80.8% | 102% | 72.1% | 83.1% | 86% | 87.4% | 90.7% | 66.7% | 43.4 | 82.1% | 28.4% | 83.2% | 72.6 | 65.4% | 67.4% | 56.8% | – |
| COc1ccc(Cn2nc(-c3cc(OC)c(OC)c(OC)c3)c3c2CCc2cnoc2-3)cc1OC | 1.81% (active) | 79% | 89.9% | 70.7% | 47% | 63.4% | 39.7% | 72.5% | 26.1% | 65.8 | 61.1% | -7.19% (active) | 48% | 29.8 | 46.6% | 70.5% | 54% | – |
| CN1CCCC1=Nc1ccccc1 | 91.9% | 105% | 118% | – | – | 111% | 128% | 106% | 104% | 106 | 130% | – | 112% | 97.2 | 114% | 110% | 114% | 107 |
| Cc1c(C(=O)NO)sc2ncnc(Nc3ccc(NC(=S)Nc4ccccc4)cc3)c12 | 110% | 103% | 103% | 105% | 121% | 112% | 111% | 105% | 99.6% | 113 | 106% | 101% | 105% | 95.3 | 105% | 99.9% | 102% | – |
| CCOC(=O)c1cnc2c(cnn2CC)c1NN=C(C)C | 65.9% | 98.9% | 80.3% | – | 98.5% | 9.1% (active) | 104% | 94.5% | 83.3% | 87.7 | 91% | 108% | 104% | 88.7 | 86.5% | 94.9% | 96.5% | – |
| COc1nccnn1 | – | 111% | 101% | 101% | 110% | 118% | 146% | 86.7% | 101% | 107 | 94% | 93% | 101% | 103 | 99.2% | 110% | – | 70.1 |
| O=C(N/N=C/c1ccc(O)c(O)c1)c1sc2ccccc2c1Cl | – | 90.4% | 100% | 92.7% | 75.7% | 64.1% | 96.9% | 84.4% | 83.7% | 62.3 | 84.4% | 88.7% | 75.2% | 54.4 | 80% | 96.5% | 89% | 16.6 |
| Cc1n[nH]c(C)c1-c1c(C)n[nH]c1C | -6.74% (active) | 12.4% | 2.14% (active) | -17.5% (active) | 46.8% | 5.52% (active) | -53.4% (active) | -8.48% (active) | 9.39% (active) | – | 2.96% (active) | -35.9% (active) | -26.1% (active) | 10.3 | -44.1% (active) | 4.99% (active) | -19.3% (active) | – |
| CCCC/C(=N\N=C(N)N)c1ccc(F)cc1 | – | 33.6% | 50.5% | 39.7% | 13.7% | 45% | -11.4% (active) | 26.1% | 7.48% (active) | 38.9 | 21.6% | -19.8% (active) | 23.8% | 13.1 | 21.1% | 37% | 15.7% | 36 |
| Nc1cc(N)c2cccnc2c1O | – | 68.6% | 96% | 91.2% | 101% | 66.7% | 89% | 63.6% | 71.7% | 93.4 | 90.3% | -83.9% (active) | 60% | 46.3 | 51.7% | 77.1% | 81.6% | 88 |
| O=c1nc2n(nc1/C=C/c1ccco1)CC(c1ccc(Cl)cc1)=NN2 | 45% | 67.9% | 122% | 95.3% | 93% | 8.48% (active) | 109% | 116% | 100% | 49.7 | 84.1% | 110% | 102% | 22.2 | 99% | 110% | 115% | – |
